This is part of a sample that, as a whole, favours compounds with a hit. Of some 79,000 tested, about 15% had one in any assay. Cut-off read from the data, not from the text of the source: active = growth inhibition above about 70%; inactive = the rest.
Experiments:
[1] = NCI Yeast Anticancer Drug Screen. Data for the rad50 strain (AID 155);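 note: 0% = growth of vehicle-only cultures of the same strain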; conditions: S. cerevisiae rad50 strain growth inhibition; at 50.0 µM; active compounds read high
Method in brief: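 Compounds were tested on a yeast strain with an engineered DNA damage repair alteration; the reported value is growth inhibition normalised to vehicle treatment.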

[2] = NCI Yeast Anticancer Drug Screen. Data for the mec2-1 strain (AID 157); conditions: S. cerevisiae mec2-1 strain, at 50.0 µM, active compounds read high
Method in brief: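 Growth inhibition is read against vehicle-treated controls after compound exposure of the mec2-1 yeast strain, which is defective in DNA damage repair or cell cycle control.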

[3] = NCI Yeast Anticancer Drug Screen. Data for the sgs1 mgt1 strain (AID 161);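 note: 0% = growth of cultures given vehicle only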; conditions: S. cerevisiae sgs1 mgt1 strain, at 50.0 µM, active compounds read high
Method in brief: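 Percent growth inhibition was derived by comparing compound-exposed mutant yeast with vehicle-exposed cultures. The strain carries alterations in DNA damage repair.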

[4] = NCI Yeast Anticancer Drug Screen. Data for the cln2 rad14 strain (AID 165);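 note: 0% = growth equal to vehicle treated cultures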; conditions: S. cerevisiae cln2 rad14 strain, at 50.0 µM, active compounds read high
Method in brief: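 Growth inhibition, relative to vehicle-treated controls, is the read-out. The test organism is a yeast strain with defined genetic alterations, cln2 rad14.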

[5] = NCI Yeast Anticancer Drug Screen. Data for the bub3 strain (AID 167); conditions: S. cerevisiae bub3 mutant strain, at 50.0 µM, active compounds read high
Method in brief: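 Growth of a checkpoint-deficient yeast mutant is measured after compound exposure. Values represent inhibition relative to vehicle.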

[6] = NCI Yeast Anticancer Drug Screen. Data for the mlh1 rad18 strain (AID 175); conditions: S. cerevisiae mlh1 rad18 strain growth inhibition; at 50.0 µM; active compounds read high
Method in brief: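 Cells of a genetically altered yeast strain, deficient in DNA damage repair, were treated with compound. Their growth was then compared with that of vehicle-treated cultures to give inhibition.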

Measured: growth inhibition

COc1c2c(c(OC)c(C(C)=O)c1OC(=O)c1ccccc1)CCO2
inactive: [1] 1% | [2] -14.4% | [3] 11.4% | [4] 11.8% | [5] 0.05% | [6] 15.6%

CN(C)C=NCc1ccc2c(c1)OCO2
inactive: [1] 2.05% | [2] -24% | [3] -13.2% | [4] 2.7% | [5] 1.5% | [6] -17%

CC(C)NC(=O)C1C2CCC(CC2)C1C(=O)NC(C)C (stereo not given)
inactive: [1] 0.95% | [2] 34.6% | [3] -4% | [4] -3.3% | [5] 17.7% | [6] 0.35%

CCOC(=O)/C(O)=C(/C=N\C(=S)Nc1ccccc1Cl)C(=O)OCC
inactive: [1] -44% | [2] -55.3% | [3] -28.4% | [4] 5.35% | [5] -26.2% | [6] -41.4%

CN(C)CCNC(=O)c1cc([N+](=O)[O-])cn1C
inactive: [1] 10.9% | [2] -1.4% | [3] 9.15% | [4] 7.65% | [5] 1.25% | [6] -68.2%

CCN(CC)CCOC(=O)C1c2ccccc2Oc2ccccc21
inactive: [1] 25.2% | [2] -31.5% | [3] 9.1% | [4] 13.9% | [5] 21.4% | [6] 15.3%

COc1ccc2c(c1)CC1(CC2)CCN(CCCN(C)C)CC1
inactive: [1] -32.3% | [2] -7.85% | [3] -22.2% | [4] 10.6% | [5] -9.7% | [6] -42.3%

CN1CCC2(CC1)C(=O)N(N1CCCCCC1)C(=O)N2c1ccccc1
inactive: [1] 26.2% | [2] 4.85% | [3] -0.95% | [4] 4.5% | [5] 4% | [6] 15.5%

CCC(=N)C(c1ccccc1)(c1ccccc1)C(C)CN(C)C (stereo not given)
inactive: [1] 23.6% | [2] -7.3% | [3] -2.4% | [4] -4.75% | [5] -9.15% | [6] 13.7%

O=C(Oc1ccccc1[N+](=O)[O-])Oc1ccccc1[N+](=O)[O-]
inactive: [1] -3.45% | [2] 16.3% | [3] 19.5% | [4] -29.4% | [5] 16.2% | [6] -2.7%

O=C(N/N=C\C(F)(F)F)c1ccncc1
inactive: [1] 0.85% | [2] -10.8% | [3] 4.65% | [4] -25% | [5] 1.5% | [6] 24.1%

CCCC(C)(CC)C(=O)O (stereo not given)
inactive: [1] 7.45% | [2] -14.8% | [3] 14.4% | [4] -10.3% | [5] 1.95% | [6] 34.8%

CCOc1ccc(-n2c(O)c(N=Nc3ccccc3OC)c(=O)n(-c3ccc(OC)cc3)c2=S)cc1
inactive: [1] 18.4% | [2] -7.9% | [3] -10.3% | [4] -10.4% | [5] -4.8% | [6] 7.05%

Cc1cccc(NC(=O)Nc2cccc(C)c2)c1
inactive: [1] -3.75% | [2] -2.95% | [3] -2% | [4] -25.9% | [5] -22.1% | [6] -18.2%

CCCCCCCCCC(=O)N(C)OC
inactive: [1] 6.1% | [2] 4.3% | [3] 7.05% | [4] 1.3% | [5] -4.6% | [6] 18.1%

Cc1cc(O)c(Br)cc1C
inactive: [1] 5.35% | [2] -33% | [3] 9.15% | [4] -5.45% | [5] 0.2% | [6] -9.45%

COc1cc(-c2cc(=O)c3cc4c(cc3[nH]2)OCO4)cc(OC)c1O
inactive: [1] -19.9% | [2] -14.1% | [3] -4.5% | [4] 13.4% | [5] -12.3% | [6] -9.85%

CCCCCCCCCCCCCCCCSc1ccc(S(=O)(=O)N(C)C)cc1N
inactive: [1] -16.3% | [2] -36.8% | [3] 3.15% | [4] 10% | [5] 0.75% | [6] 11.9%

CCC(C)N=C1NS(=O)(=O)c2ccccc21 (stereo not given)
inactive: [1] 9.5% | [2] -3.3% | [3] -2.4% | [4] 33.2% | [5] -8.55% | [6] 7.85%

C(=N\NC1=NCCCN1)/c1ccc2ccccc2c1
inactive: [1] 4.45% | [2] 1.65% | [3] -13.8% | [4] -28.4% | [5] 0.05% | [6] 1.15%
